This is an account of results in PubChem BioAssay (NCI).

This is part of a sample that, as a whole, favours compounds with a hit. Of some 83,000 tested, about 20% had one in any assay.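 Step 1: grow cells in 96-well plates. Step 2: add test compound at a single concentration. Step 3: incubate 48 h. Step 4: record percent growth.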 Active and inactive are the calls of the source. The calls were made as follows: active = growth percent below 10; inactive = the rest.

This assay relates to NCI-H226 lung. Briefly: NCI-60 one-dose screen, 48 h (100 = growth as untreated, 0 = no growth, -100 = all killed). To be noted: 10 µM unless noted.
As to `NC(=O)n1c(=O)n(-c2cccc(C(F)(F)F)c2)c(=O)c2cc(-c3ccc(F)cc3F)ccc21`, the growth was 13.2% (inactive).
Take `O=C1CSC(c2cn(-c3ccccc3)nc2-c2ccc(Cl)cc2)N1c1ccccc1` (stereo not drawn): the growth was 98.4% (inactive).
To `COc1ccc(/C=N/NC(=O)CSc2nc(-c3cnccn3)cc(-c3cccs3)c2C#N)cc1` belongs 75.1% (inactive); to `C#Cc1cc(OC)c(C(=O)Nc2ccc(F)cc2C(=O)Nc2cccc(S(=O)(=O)C(F)(F)F)c2)cn1`, 13.1% (inactive); to `CN1c2ccccc2Sc2cc(/C=N/Nc3ccnc4cc(Cl)ccc34)ccc21`, 90.5% (inactive).
Regarding `O=C(/C=C/c1cccc(F)c1)c1cccc(OCCCOc2cccc(C(=O)/C=C/c3cccc(F)c3)c2)c1`, the growth is 77% (inactive).
Consider `CN1CCN(Cc2ccc(NC(=O)c3cncc(C#Cc4cnc(N)nc4)c3)cc2C(F)(F)F)CC1`, for which the growth is 12.8% (inactive).
Take `O=C(CSc1nc2ccccc2c(=O)n1-c1ccc(Cl)c(Cl)c1)Nc1ccc(S(=O)(=O)Nc2ccc(Cl)nn2)cc1`: the growth was 90.9% (inactive).
`Cc1[nH]c(C(=O)Nc2ccc(C(N)=O)cc2N2CCOC(C)C2)c(Cl)c1Cl` (stereo not drawn): the growth is 89.9% (inactive).
For the compound `N#Cc1nc(-c2ccccc2)oc1N1CCC(C2(C(F)(F)F)N=N2)CC1`, the growth was 97% (inactive).
Regarding `C/C(=C(\c1ccc(O)cc1)c1ccc(OCCN2CCCCCC2)cc1)c1ccc(Cl)cc1`, the growth was -64.1% (active).
For `COc1ccc(C(=O)c2c(N)c(C#N)cn2-c2ccc(Cl)cc2Cl)cc1`, the growth was 97.2% (inactive).
On to `C#C[C@]1(O)CC[C@H]2[C@@H]3CC=C4c5sc(Nc6cccc(F)c6)nc5CC[C@]4(C)[C@H]3CC[C@@]21C`, for which the growth was 43.6% (inactive).
